Hit rate of the full screen: of about 69,000 compounds, about 8,600 (12%) showed an effect of 50% or more. This excerpt belongs to a sample that is enriched for strong results.
What follows are molecules tested on Plasmodium berghei (assay: Screen against P. berghei liver stage (PbLuc), transformed with Luciferase, at 10uM). Conditions: tested at 10 uM.
Assay type: functional, HepG2

Row | SMILES | INHIBITION [%]
1 | CN1CCC(N(C)CCC(=O)N2CCC(Oc3ccc(Cl)cc3)CC2)C1 (stereo not drawn) | 67.4
2 | CC(C)NCc1nc(-c2ccc3c(c2)OCO3)c[nH]1 | -40.5
3 | c1cnc2c(c1)cc([C@@H]1CCCO1)n2CCN1CCCCC1 | 38.8
4 | c1ncn(Cc2cn3c(n2)CN(CC2CCCC2)CC3)n1 | -16.9
5 | Cc1cnc(N(C)CCCc2cnn(C)c2)nc1N(C)C | -0.996
6 | CC1=CC[C@@H]2CN(C(=O)c3ccc(-c4cc[nH]n4)cc3)C[C@@H]2C1 | -37.1
7 | COc1c(C)cnc(CN(C)C(=O)c2ccccc2O)c1C | 26.3
8 | Cc1noc(C)c1CNCC1CNc2ccnn2C1 (stereo not drawn) | 39.3
9 | COC(=O)CCN1CCCC1c1cccc2c1OCCO2 (stereo not drawn) | 15.9
10 | CC(NC(=O)NCc1ccccc1)(C(=O)O)c1ccco1 (stereo not drawn) | 58
11 | CCC(=O)N1CCOC(c2cc(Nc3nncs3)cc(C)n2)C1 (stereo not drawn) | 41
12 | CCc1noc(CN(CC)C(=O)CC2C(=O)NCCN2CC=C(C)C)n1 (stereo not drawn) | 16.9
13 | O=C(O)C1CN(c2cncc(Cc3ccccc3)n2)C1 | 8.35
14 | Cn1nccc1-c1nnn2c1COC(CNCc1nccs1)C2 (stereo not drawn) | 38.3
15 | CCC(C)NC(=O)Nc1cccc(OC)c1 (stereo not drawn) | -32
16 | CN(C)Cc1cncc2c1CCN(CC(=O)N(C)C)C2 | 72
17 | OCCC[C@@H]1CN(c2ncc(Cl)cc2Cl)CC[C@@H]1N1CCOCC1 | 1.93
18 | CC1CCN(CCCNC(=O)C2CCCCC2)CC1 | -32.3
19 | CCNc1ncc(C(=O)NCCc2ccc(C)c(C)c2)cn1 | -4.21
20 | COCc1ccc(C(=O)NCCCNc2ccc(C(F)(F)F)cn2)cc1 | 24.15
21 | Cc1cccc(S(=O)(=O)N2CCCc3c(c(=O)n(C)n3C)C2)c1 | 70.4
22 | CC1CCC(NS(=O)(=O)CC(=O)Nc2ccccc2N2CCCC2)CC1 (stereo not drawn) | -52.2
23 | Cc1noc(C)c1CN1CC[C@H]2OCC[C@@H](C(=O)NCC3CC3)[C@@H]2C1 | -3.83
24 | CN(C)Cc1cn(CC2CCCN(c3nccc4occc34)C2)nn1 (stereo not drawn) | 34.9
25 | CC(C)c1ccc(OCn2ccc(C(=O)N3CCCC3)n2)cc1 | 83.4
26 | O=C(NC1CCN(CC2CCCC2)C1)N1CCC(OCC2CC2)CC1 (stereo not drawn) | 39.7

Row | SMILES | INHIBITION [%]
27 | CN(C)C(=O)N1CCN(C(=O)c2ccc(Cl)cc2)CC2(CNC(=O)C2)C1 (stereo not drawn) | 21.7
28 | Cn1cccc1C(=O)N1CCC2(CC1)CC(N1CCOCC1)C2 | -23.3
29 | CN(C)c1nc2c(c(N3CCCC3)n1)CCN(C(=O)c1ccc[nH]1)CC2 | 34.5
30 | COc1cccc(CNCc2c(C)nn(C)c2N(C)C)c1 | 38.95
31 | COc1c(C)cnc(CN2CCC(N(C)S(C)(=O)=O)CC2)c1C | -21.9
32 | C[C@@H]1CN(Cc2c[nH]c(CC3CCCC3)n2)CC[C@]1(C)O | 15
33 | COCC1CN(CC2CC2)Cc2nccn2C1 (stereo not drawn) | 35.7
34 | O=C1[C@H]2CN(c3ncccn3)C[C@H]2CN1CCN1CCCC1 | 19.5
35 | Cc1cc(C)n(CCCNc2ncnc3c2NC(=O)CN3)n1 | 57.3
36 | CCc1noc(CN2CCN(C(=O)N(CC)CC)CC2)n1 | -7.31
37 | O=C([C@@H]1CC[C@@H]2[C@@H](CCN2CCOCc2ccccc2)O1)N1CCCC1 | 32.1
38 | CCS(=O)(=O)N1CCC2(CC1)CN(CC1CCOC1)c1ccccc12 (stereo not drawn) | 73.8
39 | COc1ccccc1CN1CC[C@]2(C[C@H](OC)CO2)C1 | -29.2
40 | Cc1ccc(-c2nc(C(=O)N3CCN(C(=O)N(C)C)CC3)cs2)c(C)c1 | -4.865
41 | CC(OCc1ccccc1)C(=O)NCc1ccc(N(C)C)cc1 (stereo not drawn) | 33.3
42 | Cc1nc(C(=O)N(CC(=O)N(C)C)CC(F)(F)F)c2ccccn12 | 53.3
43 | CCS(=O)(=O)N1CC[C@H](OC)[C@@H]1Cc1ccncc1 | 28.4
44 | O=C(O)Cn1ccc2c(Cl)cccc21 | 19.3
45 | CC(C)(C)NC(=O)CNc1ncc(Br)cn1 | 28.8
46 | COc1ccc2c(c1)c(-c1nc(C)ncc1CN)cn2C | 27.6
47 | CN1CCC(Oc2ccc(-n3ccnc3-c3ccncc3)cc2)CC1 | 49.4
48 | N#Cc1ccc(N2CCC3(CC2)COCCN3Cc2cccnc2)cc1 | -6.46
49 | Cc1noc(C)c1CNCC1Cn2nncc2CO1 (stereo not drawn) | 40.3
50 | Cn1cccc1CN(C(=O)Cc1cccs1)C1CC1 | 6.54
51 | COc1cc(C(=O)N(Cc2ccc(F)cc2)C2CC2)cc2c1OCCO2 | 13.4
52 | Cc1cccn2cc(CNS(=O)(=O)N3CCOCC3)nc12 | 19.8

Row | SMILES | INHIBITION [%]
53 | O=S(=O)(c1ccc(Cl)cc1)N1CCc2nc(C3CCNCC3)ncc2C1 | 9.93
54 | CC(C)NC(=O)C1CCC2(CCN(c3ncccn3)CC2)CO1 (stereo not drawn) | 15.7
55 | N#CC1(C(=O)N2Cc3cc(-c4cc[nH]n4)ccc3C2c2cnco2)CC1 (stereo not drawn) | -18.3
56 | Cn1c(Cn2ccnc2)nnc1C1CCN(C(=O)c2ccoc2)CC1 | -62.8
57 | c1csc(CN2CCc3ncnc(C4CCOC4)c3CC2)n1 (stereo not drawn) | 31.4
58 | CCS(=O)(=O)NC[C@]12COC[C@H]1CN(CCc1ccccc1)C2 | -58.7
59 | CN(Cc1cn2c(n1)CN(c1ncc(F)cn1)CC2)Cc1ccco1 | 22.7
60 | COCCC(=O)N1CCc2nc(N3CCOCC3)nc(NC(C)C)c2C1 | 76.5
61 | C[C@H]1C[C@@H]2CCN(Cc3ccccn3)C[C@H]2O1 | 15.9
62 | Cc1cc(C(F)(F)F)cc(N2C[C@@H](CN(C)CCO)[C@@H](CO)C2)n1 | 0.348
63 | CC(CNC(=O)c1cnccn1)Oc1ccc(F)cc1 (stereo not drawn) | 69.9
64 | COc1ccc(-c2nc(CN3CCN(CCO)CC3)co2)cc1 | 59.7
65 | Cc1n[nH]c(C)c1CN(C)C(C(=O)O)c1ccc2c(c1)OCO2 (stereo not drawn) | 11.2
66 | COCCS(=O)(=O)N(Cc1cscn1)c1ccccc1 | 22.8
67 | CNC(=O)c1cc2c(nc1NCC1CC1)CCN(CC1CC1)CC2 | 8.67
68 | CCC(CC)c1nnc(NC(=O)N2CCCC(NC(C)=O)C2)s1 (stereo not drawn) | 52
69 | CC(C)N1CCN(C(=O)c2[nH]nnc2Nc2ccccc2F)CC1 | 4.35
70 | COCc1nc(CNc2cc(C)nc(-c3ccccc3)n2)no1 | -7.81
71 | COc1cc(CSc2nnc(C)n2CC(N)=O)ccc1SC | -9.93
72 | CCn1ccnc1CN1CCCC1c1noc(C2CC2)n1 (stereo not drawn) | 40.9
73 | CCCN(CCC)c1ncc(S(=O)(=O)c2ccc(C)cc2)c(N)n1 | 20.4
74 | Cc1cc(Cc2ccccc2F)cc(C2CCCNC2)n1 (stereo not drawn) | 36.9
75 | COCC1CN(C(=O)c2cccc(C)n2)Cc2nccn2C1 (stereo not drawn) | 24
76 | O=C(COc1ccccc1F)N1CCCCC1c1ccn2ccnc2n1 (stereo not drawn) | 63.4
77 | NCc1cccc(-c2cccnc2C(=O)NCCN2CCCC2)c1 | -8.58
78 | Cc1nc(CN2CCC(N3CCN(C)C3=O)CC2)no1 | 11.2

Row | SMILES | INHIBITION [%]
79 | CCN(CC1CCCO1)C(=O)Nc1cccc(N2CCOCC2)c1 (stereo not drawn) | 54.4
80 | CN(C)C(=O)N1Cc2ncn(C)c2C(COCC2CCOCC2)C1 (stereo not drawn) | 6.6
81 | Cc1cc(-c2nn(C)c(Cl)c2CN2CCC3(CC2)[C@H](O)C[C@@H]3O)no1 | 50.3
82 | Cc1ccccc1CN(C)C(=O)CN1CCCC(Cn2cncn2)C1 (stereo not drawn) | -51.5
83 | CC(C)S(=O)(=O)C(C)C(=O)NCc1ccccc1COc1ccccc1 (stereo not drawn) | -4.12
84 | c1ccc(C2CCCN(Cc3cc4n(n3)CCNC4)CC2)cc1 (stereo not drawn) | 18.4
85 | COc1ncc(CN2CCC3(CCCN(CC4CCCCC4)C3)C2)cn1 (stereo not drawn) | 6.94
86 | CC(=O)N1CCC(C)(c2cc(C(=O)NCC(C)(C)C)nc(C)n2)CC1 | 37.9
87 | COCC(=O)N1CCN(CC2CC2)c2ncccc2C1 | -18.6
88 | COc1ccc2nc(C3CC3)cc(C(=O)NCc3ncnn3C)c2c1 | 10.7
89 | CCOCC(=O)N1C[C@@H](O)[C@H](NC(C)=O)C1 | 4.41
90 | CCc1nc2c(N3CCC4(CC3)CC(=O)N(CC(C)C)C4)ncnc2o1 | 87.2
91 | CCC(c1nc(C(C)C)nn1-c1ccncc1C)n1cccn1 (stereo not drawn) | 57.2
92 | CNS(=O)(=O)CC(=O)N1CCC(c2cc3ccccc3[nH]2)CC1 | 18.6
93 | c1ccc2c(Cc3nnc([C@H]4CCNC4)o3)c[nH]c2c1 | 65.6
94 | O=C(c1cnccn1)N1CCN2C[C@H](OCc3ccccc3F)C[C@H]2C1 | 59.8
95 | Cc1ccc(CNCc2nnc3n2CCCC3C(F)(F)F)o1 (stereo not drawn) | 4.92
96 | CCC1CN(C)c2ccccc2CN1C(=O)Nc1cccc(F)c1 (stereo not drawn) | 60.2
97 | O=C1NCC(C(=O)NCc2ccccc2CN2CCOCC2)N1 (stereo not drawn) | 15.2
98 | CN1CCc2c(C#N)c(NCCCO)n3cnnc3c2C1 | 32.5
99 | Cc1nc[nH]c1-c1c(-c2ccccc2)ncn1C1CCNC1 (stereo not drawn) | 31.3
100 | c1ccc(COC2CCN(c3cncc(-n4cccn4)n3)CC2)cc1 | 53.5
101 | c1ccc(CN2CCN(c3ccc4nncn4n3)CC2)nc1 | 7.67
102 | Cc1cnn(CCC(=O)N2CCN(c3nc(C)cs3)CC2)c1 | 62.8
103 | O=C(CN1CCOCC1)Nc1cc(C(F)(F)F)ccc1-n1cccc1 | 42.6

Reference: ChEMBL document CHEMBL4513216, “Probing the Open Global Health Chemical Diversity Library for Multistage-Active Starting Points for Next-Generation Antimalarials” (ACS Infect Dis, 2020)
